# Tests used:
# Details in all cases: concentration: 10 µM; 24 h
# HCC1569 [1] = assay: cell number relative to DMSO (% of DMSO); higher = more cells (less growth inhibition / toxicity)
# Outline: (§1)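 Six fields per well were imaged at ×10 after the cells were fixed in 3.7% formaldehyde and stained with a rabbit anti-H1.0 antibody, an AlexaFluor 647 secondary and DAPI. The HCC1569 and TDF cells had been plated at 800 per well in 384-well plates (RPMI, 10% FBS) and treated in triplicate with compounds at 10 µM for 24 h at 37 °C. The values are the median of replicates of H1.0 nuclear intensity or cell number, as percent of the plate control. Smoothing for positional effects was applied to HCC1569 data.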
# TDF [2] = assay: as above
# Outline: as §1
# TDF [3] = assay: H1.0 immunofluorescence intensity relative to DMSO (% of DMSO); higher = stronger H1.0 induction, active = 120 or more
# Outline: as §1
# HCC1569 [4] = assay: H1.0 immunofluorescence intensity relative to DMSO (% of DMSO); higher = stronger H1.0 induction, active = 140 or more
# Outline: as §1
# 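Wherever H1.0 immunofluorescence intensity relative to DMSO is given: TDF is a line of transformed human dermal fibroblasts of mesenchymal origin.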
# 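Wherever cell number relative to DMSO is given: TDF denotes transformed human dermal fibroblasts of mesenchymal origin.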
Compound,cell number (HCC1569 [1]),cell number (TDF [2]),H1.0 immunofluorescence intensity (TDF [3]),H1.0 immunofluorescence intensity (HCC1569 [4])
CON=C(C(=O)NC1C(=O)N2C(C(=O)[O-])=C(COC(C)=O)CSC12)c1csc(N)n1.[Na+] (stereo unspecified) [Cefotaxime sodium],103,117,92.3 (inactive),87 (inactive)
CC(C=CC1=C(C)CCCC1(C)C)=CC=CC(C)=CC(=O)O [13-cis-retinoic acid],102,100,88.5 (inactive),123 (inactive)
CCCCCC(O)C=CC1C(O)CC(O)C1CCCCCCC(=O)O (stereo unspecified) [Prostaglandin F1a],106,101,91.9 (inactive),97.7 (inactive)
Cl.O=C(CNC(=O)c1cccc(C(F)(F)F)c1)N[C@@H]1CCN(Cc2ccc(Cl)cc2)C1,89.9,96.8,89.1 (inactive),134 (inactive)
CCCN(CCC)CCc1cccc2c1CC(=O)N2.Cl [Ropinirole hydrochloride],101,95.8,96.1 (inactive),101 (inactive)
CN(C)CCC=C1c2ccccc2COc2ccccc21.Cl [Doxepin hydrochloride],100,95.2,93.1 (inactive),97.5 (inactive)
CNC(=C[N+](=O)[O-])NCCSCc1ccc(CN(C)C)o1.Cl [Ranitidine hydrochloride],101,113,91.6 (inactive),85.1 (inactive)
Cn1c(-c2ccc3c(c2)OCO3)cc(=O)c2ccccc21 [Graveoline],103,99.8,101 (inactive),96.9 (inactive)
O=c1cc(-c2ccc(O)cc2)oc2cc(OC3OC(CO)C(O)C(O)C3O)c(C3OC(CO)C(O)C(O)C3O)c(O)c12 (stereo unspecified) [Saponarin],98.8,89.5,108 (inactive),94.4 (inactive)

# Reference: the supplement of paper PMC7156485
